Among the test systems are NCI-H23 lung; NCI-H226 lung; NCI-H322M lung; HOP-62 NSCLC; NCI-H460 lung; HOP-92 NSCLC; NCI-H522 lung; A549/ATCC NSCLC; 786-0 renal; COLO 205 colon.
Holding throughout (experiment): NCI-60 one-dose screen, 48 h (100 = growth as untreated, 0 = no growth, -100 = all killed)
Common to all, as to conditions: 10 µM unless noted

The panel holds about 83,000 compounds, 20% with a hit somewhere; the sample as a whole holds those more often.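 Percent growth is the endpoint: 0 to 100 indicates growth inhibition (40 means 60% inhibition), 0 means no net growth, and negative values indicate cell death.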 Values without a mark were called inactive. The source made the active and inactive calls. The calls were made as follows: active = growth percent below 10; inactive = the rest.

As to `COc1cc(C2CC(=O)Nc3c2c(C)nn3-c2nc3ccccc3[nH]2)cc(OC)c1OC` (stereo not given), the growth in the assay on NCI-H23 lung is 99.6%; in the assay with NCI-H226 lung, 99.1%; in the assay with NCI-H322M lung, 103%; with HOP-62 NSCLC it was 104%; in the assay with NCI-H460 lung, 100%; with HOP-92 NSCLC, 89.8%. Moreover, the growth with NCI-H522 lung is 94%; in the assay on A549/ATCC NSCLC it was 97.7%; in the assay with 786-0 renal, 110%; with COLO 205 colon, 116%.
On to `C/C(=C(/c1ccc(O)cc1)c1ccc(OCCN2CCCC2)cc1)c1ccccc1`, for which the growth with NCI-H23 lung was 68.1%; with NCI-H226 lung it was 82.9%; in the assay with NCI-H322M lung it was 75.8%; in the assay on HOP-62 NSCLC it was 70.3%; in the assay on NCI-H460 lung, 24.7%; in the assay with HOP-92 NSCLC, 30%. Further, the growth in the assay on NCI-H522 lung is 49.8%; in the assay on A549/ATCC NSCLC it was 48.7%; in the assay with 786-0 renal, 57.1%; with COLO 205 colon it was -56.4% (active).
In the case of `Cn1c(=O)c2c(ncn2CC[N+](C)(C)C)n(C)c1=O`, the growth was 99.9% in the assay with NCI-H23 lung; 93.2% in the assay on NCI-H226 lung; 101% with NCI-H322M lung; 92% in the assay on HOP-62 NSCLC; 109% with NCI-H460 lung; 110% with HOP-92 NSCLC. Further, the growth in the assay on NCI-H522 lung is 80.7%; in the assay on A549/ATCC NSCLC it was 91.7%; in the assay on 786-0 renal, 108%; in the assay with COLO 205 colon, 103%.
Regarding `Cc1cc(N/N=C/c2nc(-c3ccc(Cl)cc3)oc2C)c2cc(Br)ccc2n1`, the growth was 96.4% in the assay on NCI-H23 lung; 92.9% with NCI-H226 lung; 72.5% in the assay with NCI-H322M lung; 100% with HOP-62 NSCLC; -47.4% (active) in the assay on NCI-H460 lung; 69.6% in the assay with HOP-92 NSCLC. Moreover, the growth in the assay on NCI-H522 lung was -1.02% (active); in the assay on A549/ATCC NSCLC, 17.1%; with 786-0 renal it was 24.6%; in the assay on COLO 205 colon it was 91.6%.
For the compound `CN1CCOCCOCCOc2ccccc2NC(=O)c2nc(cnc2N)-c2ccc(cc2)S1(=O)=O`, the growth in the assay on NCI-H23 lung is 34.5%; in the assay with NCI-H226 lung it was 101%; in the assay on NCI-H322M lung, 36.8%; with HOP-62 NSCLC, 92.4%; in the assay with NCI-H460 lung, 34.3%; with HOP-92 NSCLC it was 95.5%. In addition, the growth is 43.9% with NCI-H522 lung, 49.8% in the assay with A549/ATCC NSCLC, 18% with 786-0 renal and 27.9% in the assay on COLO 205 colon.
As for `CCOC(=O)Cc1cnn(C)c1NC(=O)c1ccc(Cl)cc1NC(C)=O`, the growth is 104% in the assay on NCI-H23 lung; 98.6% in the assay on NCI-H226 lung; 79.1% in the assay on NCI-H322M lung; 96.4% in the assay on HOP-62 NSCLC; 119% in the assay with NCI-H460 lung; 91.4% in the assay with HOP-92 NSCLC. For the same compound, the growth with NCI-H522 lung is 95.4%; in the assay on A549/ATCC NSCLC, 103%; in the assay with 786-0 renal, 98.4%; in the assay on COLO 205 colon, 110%.
Consider `O=C1/C(=C\c2cn(C(=O)c3ccc(Cl)cc3)c3ccccc23)c2ccccc2N1c1c(Cl)cccc1Cl`, for which the growth in the assay with NCI-H23 lung was 97.2%; with NCI-H226 lung, 94.9%; in the assay on NCI-H322M lung, 112%; with HOP-62 NSCLC, 94.2%; with NCI-H460 lung, 111%; in the assay with HOP-92 NSCLC it was 79.9%. Besides, the growth in the assay with NCI-H522 lung was 90.9%; in the assay on A549/ATCC NSCLC, 110%; in the assay on 786-0 renal it was 90.7%; in the assay on COLO 205 colon, 123%.
Take `Nc1c(C(=O)Nc2cccc3c2OCCO3)sc2nc3c(cc12)CN(Cc1ccccc1)CC3`: the growth with NCI-H23 lung was 85.4%; with NCI-H226 lung, 82.5%; in the assay on NCI-H322M lung it was 94.3%; with HOP-62 NSCLC, 72.5%; in the assay with NCI-H460 lung, 53.4%; with HOP-92 NSCLC, 83.4%. Further, the growth in the assay with NCI-H522 lung was 29.3%; in the assay with A549/ATCC NSCLC it was 79.3%; in the assay on 786-0 renal, 87.1%; in the assay with COLO 205 colon, 90.9%.
For the compound `CC(=O)CC(C)(C)c1ccc(Cl)cc1`, the growth with NCI-H23 lung is 95.5%; in the assay on NCI-H226 lung, 99%; in the assay with NCI-H322M lung it was 107%; in the assay with HOP-62 NSCLC it was 93.3%; with NCI-H460 lung, 108%; with HOP-92 NSCLC, 80%. For the same compound, the growth is 95.5% in the assay on NCI-H522 lung, 103% in the assay with A549/ATCC NSCLC, 97.8% in the assay on 786-0 renal and 116% with COLO 205 colon.
Consider `CN(C)CC(=O)Nc1ccc(Cn2nnc3c2C(=O)c2nnn(Cc4ccc(NC(=O)CN(C)C)cc4)c2C3=O)cc1`, for which the growth is -31.7% (active) in the assay on NCI-H23 lung; -56.2% (active) in the assay on NCI-H226 lung; -52.6% (active) in the assay with NCI-H322M lung; -67.4% (active) with HOP-62 NSCLC; -3.43% (active) in the assay with NCI-H460 lung; -53.8% (active) in the assay on HOP-92 NSCLC. Moreover, the growth in the assay on NCI-H522 lung is -67% (active); with A549/ATCC NSCLC, -59.8% (active); with 786-0 renal, -76.4% (active); with COLO 205 colon, -80.4% (active).
As for `CCOC(=O)C12CCCC1=CC(=O)CC2` (stereo not given), the growth with NCI-H23 lung is 107%; in the assay with NCI-H226 lung, 107%; in the assay on NCI-H322M lung, 104%; in the assay with HOP-62 NSCLC it was 101%; with NCI-H460 lung, 107%; with HOP-92 NSCLC, 107%. In addition, the growth with NCI-H522 lung was 105%; in the assay with A549/ATCC NSCLC, 91.6%; in the assay on 786-0 renal, 104%; in the assay with COLO 205 colon, 108%.
Take `CCCCCCCCCCCCCCCC[N+]1(CC)CCCC1`: the growth with NCI-H23 lung was -28.6% (active); with NCI-H226 lung, -9.79% (active); with NCI-H322M lung it was 1.53% (active); in the assay on HOP-62 NSCLC, -49.7% (active); with NCI-H460 lung, -66.8% (active); in the assay with HOP-92 NSCLC, -29.1% (active). For the same compound, the growth with NCI-H522 lung was -73.7% (active); with A549/ATCC NSCLC, -63.1% (active); in the assay with 786-0 renal, -57.7% (active); in the assay with COLO 205 colon it was -90.4% (active).
With `CN(C)c1ccc(C2Nc3ccccc3-n3cccc32)cc1` (stereo not given), the growth with NCI-H23 lung is 102%; in the assay on NCI-H226 lung, 82.8%; with NCI-H322M lung it was 91.9%; in the assay with HOP-62 NSCLC it was 107%; in the assay on NCI-H460 lung it was 85.8%; with HOP-92 NSCLC, 89.7%. For the same compound, the growth with NCI-H522 lung was 113%; in the assay on A549/ATCC NSCLC, 98.3%; with 786-0 renal, 108%; in the assay with COLO 205 colon it was 96%.
